Results: PubChem BioAssay (EPA / NIEHS)
Inconclusive results are not listed. Activity calls are given as the source filed them. How the source made its calls, unless noted: active means hit-call score of the fitted dose curve at least 0.9, where 1 is the maximum; inactive means score below 0.9.

Tests used:
[1] = CCTE_Shafer_MEA_dev_per_network_spike_spike_percent: CCTE's Neural Network Formation Assay for Percent of Spikes in a Network Spike, Shafer Lab (AID 2284054)
Method in brief: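 Metric: fraction of spikes falling in a 0.05 s window at network-spike peaks. Recordings were made on days 5, 7, 9 and 12 and collapsed by trapezoidal AUC. Cultures were rat cortical neurons on MEA plates, dosed continuously from plating, re-dosed at media changes.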

[2] = CCTE_Shafer_MEA_dev_LDH: CCTE's Lactate Dehydrogenase Assay for Cytotoxicity in the Neural Network Formation Assay, Shafer Lab (AID 2284068; active means hit-call score of the fitted dose curve at least 0.9, where 1 is the maximum;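 further: exposure for twelve days from plating with re-dosing on DIV 5 and 9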)
Method in brief: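 Rat cortical primary neurons, MEA culture; dosing day 0–12, full medium plus compound exchange DIV 5, 9. Read-out: LDH enzyme activity, spectrophotometric. DMSO = negative control/baseline; signal loss → cytotoxicity.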

[3] = CCTE_Shafer_MEA_acute_LDH: CCTE's Lactate Dehydrogenase Assay for Cytotoxicity in the Neural Acute Assay, Shafer Lab (AID 2284086; active means hit-call score of the fitted dose curve at least 0.9, where 1 is the maximum;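 further: active means LDH release rises above DMSO vehicle level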)
Method in brief: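 LDH absorbance at 490 nm in medium taken right after 40-min compound exposure; rat primary cortical neuron networks on MEA plates, days post-plating 13 or 15. Increase over DMSO baseline scored as cytotoxicity.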

[4] = CCTE_Shafer_MEA_dev_mutual_information_norm: CCTE's Neural Network Formation Assay for Mutual Information Normalization, Shafer Lab (AID 2284091)
Method in brief: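 Shared information across electrodes, tracked on days 5, 7, 9 and 12 of network development and collapsed as trapezoidal area under the curve. Rat cortical cultures were treated continuously from plating, with treatment renewed at feeds on DIV 5 and 9; DMSO baseline, negative-direction fit.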

[5] = CCTE_Shafer_MEA_dev_correlation_coefficient_mean: CCTE's Neural Network Formation Assay for Mean Correlation Coefficient, Shafer Lab (AID 2284093)
Method in brief: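 Rat cortical cultures, 1.5 x 10^5 cells/well, dosed from day 0 for 12 days. Spontaneous spikes recorded DIV 5/7/9/12; electrode-pair correlation coefficients averaged, AUC taken. Fit in loss direction vs DMSO.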

[6] = IUF_NPC1b_proliferation_BrdU_72hr: Leibniz Research Institute for Environmental Medicine (IUF) 72-hour Neural Progenitor Cell Bromodeoxyuridine (BrdU) Proliferation Assay (NPC1b) (AID 2284207)
Method in brief: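 Human fetal cortex-derived (GW 16-19) neural progenitor spheres, 0.25-0.35 mm, one per well in EGF/FGF proliferation medium, exposed to compound for 72 h at 37C, pH 7.2-7.6. BrdU incorporation over the final 16 h read by luminescence ELISA, relative to DMSO.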

[7] = IUF_NPC1a_proliferation_area_72hr: Leibniz Research Institute for Environmental Medicine (IUF) 72-hour Neural Progenitor Cell Proliferation Area Assay (NPC1a) (AID 2284208)
Method in brief: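 hNPC spheres (human fetal cortex, GW 16-19), one per poly-Hema U-bottom well; EGF+FGF medium; dosed day 0, no re-dosing; 72 h, 37C, 5% CO2; phase-contrast sphere area; DMSO = baseline; minus-GF = positive ctrl.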

[8] = IUF_NPC1_viability_72hr: Viability Assessment at 72 hours in the Leibniz Research Institute for Environmental Medicine (IUF) Neural Progenitor Cell Proliferation Assay (NPC1) (AID 2284209)
Method in brief: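 Alamar blue fluorescence (RFU) after 72 h exposure, normalized to DMSO baseline. hNPC spheres from GW 16-19 fetal cortex, single sphere per well in growth-factor medium; no compound renewal.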

[9] = CCTE_Mundy_HCI_Cortical_Synap_Neur_Matur_NeuriteSpotCountPerNeuriteLength: CCTE's Synaptogenesis and Neurite Maturation Assay in rat cortical cells for Neurite Spot Count per Neurite Length, Mundy Lab (AID 2284210)
Method in brief: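 Synaptophysin spots per unit neurite length, measured by automated imaging of MAP2/synaptophysin/Hoechst-stained neurons. Cultures from rat cortex received chemical at DIV 7 with media change through DIV 12; glial growth arrested by AraC at DIV 5; DMSO baseline.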

[10] = CCTE_Mundy_HCI_Cortical_NOG_NeuriteLength: CCTE's Neurite Outgrowth Assay in rat cortical cells for Neurite Length, Mundy Lab (AID 2284213)
Method in brief: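 First, rat primary cortical cells were plated and, 2 h later, given test chemical as a 1/10 dilution. Finally, βIII-tubulin immunostaining enabled automated imaging of neurite length.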

[11] = CCTE_Mundy_HCI_Cortical_Synap_Neur_Matur_NeuriteLength: CCTE's Synaptogenesis and Neurite Maturation Assay in rat cortical cells for Neurite Length, Mundy Lab (AID 2284214)
Method in brief: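 Read-out: high-content imaging of MAP2-labelled neurites, with synaptophysin and Hoechst co-stain, in rat cortical cultures fixed at DIV 12. Activity fitted in positive direction relative to DMSO baseline.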

[12] = CCTE_Mundy_HCI_Cortical_Synap_Neur_Matur_NeuriteSpotCountPerNeuron: CCTE's Synaptogenesis and Neurite Maturation Assay in rat cortical cells for Neurite Spot Count per Neuron Count, Mundy Lab (AID 2284215)
Method in brief: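 Read-out: neurite-associated synaptophysin puncta per neuron, imaged by high-content analysis after MAP2, synaptophysin and Hoechst staining. Rat primary cortical cultures, dosed DIV 7 through DIV 12; DMSO served as baseline.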

[13] = CCTE_Mundy_HCI_Cortical_Synap_Neur_Matur_SynapseCount: CCTE's Synaptogenesis and Neurite Maturation Assay in rat cortical cells for Synapse Count, Mundy Lab (AID 2284218)
Method in brief: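 Read-out: synapse number per neuron, automated high-content imaging of fixed cells immunostained for MAP2 and synaptophysin plus Hoechst nuclei. Rat primary cortical cultures, AraC at DIV 5, chemical dosing DIV 7–12. Positive-direction fit relative to DMSO.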

[14] = CCTE_Mundy_HCI_hN2_NOG_NeuriteCount: CCTE's Neurite Outgrowth Assay in human hN2 cells for Neurite Count, Mundy Lab (AID 2284219; active means hit-call score of the fitted dose curve at least 0.9, where 1 is the maximum)
Method in brief: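 In this morphology assay, hNP1-derived neurons received test chemical 2 h post-plating and were fixed two days later in warm paraformaldehyde/sucrose containing Hoechst 33342. Neurites, labelled by rabbit anti-βIII-tubulin (1:800) and Alexa Fluor-488 (1:500), were counted automatically.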

[15] = CCTE_Mundy_HCI_hN2_NOG_NeuriteLength: CCTE's Neurite Outgrowth Assay in human hN2 cells for Neurite Length, Mundy Lab (AID 2284220; active means hit-call score of the fitted dose curve at least 0.9, where 1 is the maximum)
Method in brief: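 Plate hNP1-derived neurons, then add chemical 2 h later as a 1/10 dilution. Stain with anti-βIII-tubulin then Alexa Fluor-488 secondary, and image automatically to measure neurite length.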

[16] = CCTE_Mundy_HCI_Cortical_Synap_Neur_Matur_CellBodySpotCount: CCTE's Synaptogenesis and Neurite Maturation Assay in rat cortical cells for Cell Body Spot Count, Mundy Lab (AID 2284223)
Method in brief: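 Read-out: cell body-associated synaptophysin puncta per neuron, imaged after MAP2, synaptophysin and Hoechst staining. Rat cortical cells, AraC DIV 5, chemical dosing DIV 7, fixation DIV 12. Activity fitted in positive direction relative to DMSO baseline.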

[17] = CCTE_Mundy_HCI_hNP1_Pro_ResponderAvgInten: CCTE's Proliferation Assay in human neuroprogenitor cells, Mundy Lab (AID 2284224; active means hit-call score of the fitted dose curve at least 0.9, where 1 is the maximum;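 further: human neural progenitor cells hNP1 derived from WA09 embryonic stem cells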)
Method in brief: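 Proliferation was scored as BrdU labelling intensity in human neural progenitors derived from WA09 embryonic cells, measured 26.25 hours after chemical dosing. Activity was fitted relative to DMSO.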

[18] = CCTE_Mundy_HCI_Cortical_NOG_NeuronCount: CCTE's Neurite Outgrowth Assay in rat cortical cells for Neuron Count, Mundy Lab (AID 2284236; active means hit-call score of the fitted dose curve at least 0.9, where 1 is the maximum;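 further: neurons counted by imaging betaIII-tubulin and Hoechst stained cortical cells; cells exposed to compound for about 48 hours before fixation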)
Method in brief: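 Read-out: neuron number by high-content imaging of betaIII-tubulin (Alexa Fluor-488) and Hoechst-labelled rat primary cortical cells.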

[19] = CCTE_Mundy_HCI_hNP1_Casp3_7: CCTE's Caspase-Glo 3/7 Assay in human neuroprogenitor cells for Apoptosis, Mundy Lab (AID 2284240)
Method in brief: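 Apoptosis is scored by activated caspase-3/7 luminescence in WA09-derived neural progenitor cells, measured 26.5 h after chemical dosing. Values represent gain of signal relative to DMSO vehicle.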

[20] = IUF_NPC2c_oligodendrocyte_migration_120hr: Leibniz Research Institute for Environmental Medicine (IUF) 120-hour Neural Progenitor Cell Migration Assay for Oligodendrocyte Migration (NPC2c) (AID 2284297);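 further: O4-positive oligodendrocyte migration distance divided by radial glia migration distance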
Method in brief: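 hNPC spheres (GW 16-19 cortex), PDL/laminin, DMEM/F12 3:1 + 1% N2, 37C. Dosing day 0–5, half feed day 3, DMSO ≤0.1%. Fixed 120 h; O4 ICC + Hoechst, HCI. Readout: mean oligodendrocyte distance from sphere edge / radial glia distance.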

[21] = IUF_NPC2a_radial_glia_migration_120hr: Leibniz Research Institute for Environmental Medicine (IUF) 120-hour Neural Progenitor Cell Migration Assay for Radial Glia Migration (NPC2a) (AID 2284298)
Method in brief: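 Hoechst-stained nuclei imaged at 120 h; algorithm maps sphere core by densest nuclei, sets migration edge at density threshold, gives radial glia migration distance (um) per well vs DMSO. hNPC spheres (0.3 mm), PDL/laminin, DMEM/F12 3:1 + 1% N2.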

[22] = IUF_NPC2a_radial_glia_migration_72hr: Leibniz Research Institute for Environmental Medicine (IUF) 72-hour Neural Progenitor Cell Migration Assay for Radial Glia Migration (NPC2a) (AID 2284299)
Method in brief: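 Readout: mean of four manual brightfield measurements of radial glia migration distance (um) at 72 h. hNPC spheres (0.3 mm) exposed to 7 compound concentrations plus solvent control on PDL/laminin, 37C, 5% CO2; activity fitted relative to DMSO.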

[23] = IUF_NPC2b_neuronal_migration_120hr: Leibniz Research Institute for Environmental Medicine (IUF) 120-hour Neural Progenitor Cell Migration Assay for Neuron Migration (NPC2b) (AID 2284300)
Method in brief: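 hNPC spheres, PDL/laminin, DMEM:F12 3:1 + 1% N2, 37C/5% CO2; 7 concentrations + solvent control (DMSO ≤0.1%), 5 d exposure, half-feed day 3. Fix 120 h, TUBB3 ICC, HCI: mean neuron migration distance ÷ glia distance.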

[24] = IUF_NPC3_neuronal_differentiation_120hr: Leibniz Research Institute for Environmental Medicine (IUF) 120-hour Neuronal Differentiation Assay (NPC3) (AID 2284301)
Method in brief: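 Value is percent TUBB3-positive neurons among Hoechst-stained nuclei in the migration area, scored by trained CNN after 120 h differentiation. Primary hNPC spheres on poly-D-lysine/laminin, N2 medium, continuous dosing from day 0, half-refeed day 3; DMSO reference.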

[25] = IUF_NPC4_neurite_length_120hr: Leibniz Research Institute for Environmental Medicine (IUF) 120-hour Neuronal Morphology Assay for Neurite Length (NPC4) (AID 2284302)
Method in brief: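 Neurite length, the mean in um across TUBB3-stained neurons, is derived by skeletonization of high-content images after 120 h differentiation. Compound exposure, 7 concentrations plus solvent control, ran from plating of hNPC spheres on poly-D-lysine/laminin, with medium half-replaced on day 3.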

[26] = IUF_NPC5_oligodendrocyte_differentiation_120hr: Leibniz Research Institute for Environmental Medicine (IUF) 120-hour Oligodendrocyte Differentiation Assay (NPC5) (AID 2284304; active means hit-call score of the fitted dose curve at least 0.9, where 1 is the maximum;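 further: primary human fetal neural progenitor spheres plated to migrate and differentiate; share of O4-positive cells among Hoechst nuclei found by CNN image analysis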)
Method in brief: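 hNPC spheres, fetal cortex GW 16-19; PDL/laminin, DMEM:F12 3:1 + 1% N2, 37C/5% CO2; 7 concentrations + solvent control, 5 d exposure, half-change day 3. Readout: %O4+ of Hoechst+ nuclei in migration area, CNN classification; DMSO baseline.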

[27] = IUF_NPC2-5_cytotoxicity_72hr: Cytotoxicity Assessment at 72 hours in the Leibniz Research Institute for Environmental Medicine (IUF) Neural Progenitor Cell Migration and Differentiation Assay for Cytotoxicity (NPC2-5) (AID 2284306; active means hit-call score of the fitted dose curve at least 0.9, where 1 is the maximum;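 further: LDH release into supernatant measured by resorufin fluorescence marking membrane damage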)
Method in brief: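 Membrane-integrity cytotoxicity at 72 h, read as LDH-driven resorufin fluorescence in supernatant. hNPC spheres from fetal cortex differentiate on coated plates in N2 medium, 37C, 5% CO2; seven serial compound concentrations plus solvent control (DMSO ≤0.1%).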

[28] = IUF_NPC2-5_cytotoxicity_120hr: Cytotoxicity Assessment at 120 hours in the Leibniz Research Institute for Environmental Medicine (IUF) Neural Progenitor Cell Migration and Differentiation Assay (NPC2-5) (AID 2284307; active means hit-call score of the fitted dose curve at least 0.9, where 1 is the maximum)
Method in brief: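 hNPC spheres on PDL/laminin, N2 medium, 37C; 7 concs + solvent control, DMSO ≤0.1%; 5-day exposure, half medium changed day 3. LDH in supernatant at 120 h, resazurin→resorufin fluorescence, gain-of-signal.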

[29] = IUF_NPC2-5_cell_number_120hr: Cell Number Assessment at 120 hours in the Leibniz Research Institute for Environmental Medicine (IUF) Neural Progenitor Cell Migration and Differentiation Assay (NPC2-5) (AID 2284308);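 further: count of Hoechst-stained nuclei in migration zone around plated human neural progenitor spheres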
Method in brief: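 Hoechst-stained nuclei within the migration area were counted by automated high content imaging after 120 h. Single hNPC spheres differentiated on poly-D-lysine/laminin in DMEM/F12 (3:1) with 1% N2, compound present throughout, DMSO ≤0.1%.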

[30] = IUF_NPC2-5_viability_120hr: Viability Assessment at 120 hours in the Leibniz Research Institute for Environmental Medicine (IUF) Neural Progenitor Cell Migration and Differentiation Assay (NPC2-5) (AID 2284312)
Method in brief: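 Alamar blue resorufin fluorescence read after 5 days of differentiation, with compound present from day 0 and replenished at day 3. Primary hNPC spheres on laminin-coated plates, 37C; seven concentrations plus solvent control, fitted against DMSO.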

[31] = IUF_NPC1_cytotoxicity_72hr: Cytotoxicity Assessment at 72 hours in the Leibniz Research Institute for Environmental Medicine (IUF) Neural Progenitor Cell Proliferation Assay (NPC1) (AID 2284332; active means hit-call score of the fitted dose curve at least 0.9, where 1 is the maximum;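 further: rising LDH signal means more cytotoxicity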)
Method in brief: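 LDH in supernatant, resazurin→resorufin fluorescence (RFU), 72 h exposure, no re-dosing. Cells: primary hNPC spheres, one per well, EGF+FGF medium, 37C/5% CO2, pH 7.2-7.6. Fit: positive direction vs baseline and dynamic range.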

Measured: outcome

CC1(C)S[C@@H]2[C@H](NC(=O)[C@H](N)c3ccc(O)cc3)C(=O)N2[C@H]1C(=O)O
inactive: all assays above
